Laboratory results from PubChem BioAssay (NCATS).
Results filed as inconclusive are left out. Calls of active or inactive are those of the source. Calls come from the whole dose curve; as a rule, active = well fitted curve in the direction sought with a large enough effect; inconclusive = small, poorly fitted or top-dose-only effect, or another doubt; inactive = no such curve, though single readings can be large; an effect the other way counts as inactive or inconclusive.

Tests used:
CRL-7250 = normal cell line; assay: Cytotoxic Profiling of Annotated Libraries Using Quantitative High-Throughput Screening (AID 1296008); settings: Five cell lines viability, CellTiter-Glo ATP luminescence, 48-72 h; max response: active compounds read low; note: nearly all actives have a fitted effect of over 60% in size; note: potency is the fitted concentration of half-maximal effect; for max response: % is set by controls: 0 for no effect and ±100 for the full control effect
How it was run: (§1)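 Compounds were pin-transferred onto cells and incubated 48 or 72 hr at 37 degree Celsius, 95% humidity. CellTiter-Glo was added, plates sat 10 min at room temperature, then ATP-coupled luminescence was imaged as the viability read-out.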

HEK293 = assay: as above; settings: Five cell lines viability, CellTiter-Glo ATP luminescence, 48-72 h; max response: active compounds read low
How it was run: as §1

NIH3T3 [1] = assay: as above; settings: Five cell lines viability, CellTiter-Glo ATP luminescence, 48-72 h; max response: active compounds read low
How it was run: as §1

C33A = assay: Primary qHTS to identify gynecologic anti-cancer compounds using libraries of approved drugs and bioactive compounds (AID 1345084); settings: Gynecologic cancer cell panel viability, ATPlite luminescence, 48 h; series mostly up to 57.5 µM; note: nearly all actives have a fitted effect of over 55% in size; note: potency is the fitted concentration of half-maximal effect; for activity change, negative = cytotoxicity: % is set by controls: 0 for no effect and ±100 for the full control effect
How it was run: (§2)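 Measured: luminescence after ATPlite addition (15 min, RT). Exposure: 48 h, 37 C, 5% CO2.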

CAOV3 = assay: as above; settings: Gynecologic cancer cell panel viability, ATPlite luminescence, 48 h; series mostly up to 57.5 µM
How it was run: as §2

Es-2 = assay: as above; settings: Gynecologic cancer cell panel viability, ATPlite luminescence, 48 h; series mostly up to 57.5 µM
How it was run: as §2

HeLa = assay: as above; settings: Gynecologic cancer cell panel viability, ATPlite luminescence, 48 h; series mostly up to 57.5 µM
How it was run: as §2

Hek293T = assay: as above; settings: Gynecologic cancer cell panel viability, ATPlite luminescence, 48 h, control line for the selectivity index; series mostly up to 57.5 µM
How it was run: as §2

JEG-3 = assay: as above; settings: Gynecologic cancer cell panel viability, ATPlite luminescence, 48 h; series mostly up to 57.5 µM
How it was run: as §2

HaCat [2] = assay: Cytotoxic Profiling of Annotated Libraries Using Quantitative High-Throughput Screening (AID 1296008); settings: Five cell lines viability, CellTiter-Glo ATP luminescence, 48-72 h; max response: active compounds read low; note: nearly all actives have a fitted effect of over 60% in size; note: potency is the fitted concentration of half-maximal effect; for max response: % is set by controls: 0 for no effect and ±100 for the full control effect
How it was run: as §1

OV90 = assay: Primary qHTS to identify gynecologic anti-cancer compounds using libraries of approved drugs and bioactive compounds (AID 1345084); settings: Gynecologic cancer cell panel viability, ATPlite luminescence, 48 h; series mostly up to 57.5 µM; note: nearly all actives have a fitted effect of over 55% in size; note: potency is the fitted concentration of half-maximal effect; for activity change, negative = cytotoxicity: % is set by controls: 0 for no effect and ±100 for the full control effect
How it was run: as §2

CASKI = assay: as above; settings: Gynecologic cancer cell panel viability, ATPlite luminescence, 48 h; series mostly up to 57.5 µM
How it was run: as §2

HACAT [3] = assay: qHTS assay to identify novel small-molecules to repurpose for Merkel cell carcinoma treatment (AID 1296009); settings: MCC and control cell lines, CellTiter-Glo viability, 72 h; at 44.8 µM (top of the series) unless noted; note: nearly all actives have a fitted effect of over 60% in size
How it was run: (§3)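 Luminescence from CellTiter-Glo, read 10 min after addition at room temperature, reported viability following a 72 hr, 37 degree celsius treatment with NPC or MIPE compounds in titration; values normalized to plate controls.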

NIH3T3 [4] = assay: as above; settings: MCC and control cell lines, CellTiter-Glo viability, 72 h; series mostly up to 44.8 µM
How it was run: as §3

Nc1ncnc2c1nc(Cl)n2C1OC2COP(=O)(O)OC2C1O (stereo unspecified)
active: Potency (CRL-7250) 6.51 µM | Potency (HEK293) 1.64 µM | Potency (NIH3T3 [1]) 5.8 µM | Potency (C33A) 7.94 µM | Potency (CAOV3) 5.62 µM | Potency (Es-2) 10 µM | Potency (HeLa) 11.2 µM | Potency (Hek293T) 10 µM | Potency (JEG-3) 15.8 µM

CC[C@@H](C)Nc1cc(C(=O)NC2CC3CC[C@@H](C2)N3c2ccc(C(=O)C3CC3)cn2)c(C)cc1C(N)=O (stereo partly specified)
active: Potency (CRL-7250) 0.231 µM | Potency (HEK293) 0.0517 µM | Potency (HaCat [2]) 0.092 µM | Potency (CAOV3) 0.794 µM | Potency (Hek293T) 0.316 µM | Potency (OV90) 0.316 µM

c1ccc(-c2ccc(CNc3nc(-c4ccccn4)nnc3-c3ccccc3)cc2)cc1
inactive: Potency (JEG-3)
active: Potency (CRL-7250) 5.8 µM | Potency (HEK293) 5.17 µM | Potency (NIH3T3 [1]) 3.66 µM | Potency (C33A) 12.6 µM | Potency (CAOV3) 8.91 µM | Potency (CASKI) 11.2 µM | Potency (Es-2) 17.8 µM | Potency (OV90) 7.08 µM

O=S(=O)(Nc1cc(Cl)c(Oc2cnc3ccccc3c2)c(Cl)c1)c1ccc(Cl)cc1Cl
inactive: outcome (CRL-7250) | max response (HEK293) -18.7% | outcome (HaCat [2]) | outcome (HACAT [3]) | Potency (C33A) | Potency (CAOV3) | Potency (CASKI) | Potency (Es-2) | Potency (HeLa) | Potency (Hek293T) | Potency (JEG-3) | Potency (OV90)

C=CC(=O)Nc1ccc2ncnc(Nc3cccc(Br)c3)c2c1
inactive: Potency (HeLa) | Potency (Hek293T) | Potency (OV90)
active: Potency (CRL-7250) 5.8 µM | Potency (HEK293) 20.6 µM | Potency (HaCat [2]) 0.0461 µM

CNC(=O)[C@@H](c1ccccc1)N1CCc2cc(OC)c(OC)cc2[C@@H]1CCc1ccc(C(F)(F)F)cc1
active: Potency (HEK293) 16.4 µM
inactive: max response (CRL-7250) -4.36% | max response (NIH3T3 [1]) -22.6% | Potency (C33A) | Potency (CAOV3) | Potency (CASKI) | Potency (Es-2) | Potency (HeLa) | Potency (Hek293T) | Potency (JEG-3) | Potency (OV90)

Cc1[nH]c(/C=C2\C(=O)Nc3ccc(S(=O)(=O)N(C)c4cccc(Cl)c4)cc32)c(C)c1C(=O)N1CCN(C)CC1
inactive: outcome (CRL-7250) | outcome (HaCat [2]) | outcome (HACAT [3]) | Potency (C33A) | Potency (CASKI) | Potency (Es-2) | Potency (HeLa) | Potency (Hek293T) | Potency (JEG-3) | Potency (OV90)
active: Potency (HEK293) 6.51 µM | Potency (CAOV3) 25.1 µM

CC(C)n1cnc2c(-c3cnc(N)nc3)nc(N3CCOCC3)nc21
active: Potency (CRL-7250) 0.709 µM | Potency (HEK293) 1.78 µM | Potency (HaCat [2]) 0.632 µM | Potency (Hek293T) 1.12 µM
inactive: Potency (C33A) | Potency (JEG-3)

COc1cc2nc(C3CC3)nc(N3CCN(c4ccccc4OC)CC3)c2cc1OC
active: Potency (HEK293) 18.4 µM
inactive: max response (CRL-7250) -2.72% | max response (HaCat [2]) -4.62% | Potency (C33A) | Potency (CAOV3) | Potency (CASKI) | Potency (Es-2) | Potency (HeLa) | Potency (Hek293T) | Potency (JEG-3) | Potency (OV90)

N#Cc1ccc(O[C@@H]2c3ccccc3C[C@H]2N2CCC[C@@H](N)C2)c(Cl)c1
active: Potency (HEK293) 20.6 µM
inactive: max response (CRL-7250) -27.9% | outcome (HaCat [2]) | outcome (HACAT [3]) | Potency (C33A) | Potency (HeLa) | Potency (Hek293T) | Potency (JEG-3) | Potency (OV90)

Cc1csc2c(N[C@@H](C)CN3CCN(S(=O)(=O)c4ccc(Cl)c(Cl)c4)CC3)ncnc12
inactive: Potency (CAOV3) | Potency (HeLa) | Potency (JEG-3)
active: Potency (CRL-7250) 0.259 µM | Potency (HEK293) 0.366 µM | Potency (HaCat [2]) 2.91 µM

COC1CC(O[C@H]2CC[C@]3(C)C4CC[C@]5(C)C(C6=CC(=O)OC6)=CCC56OC46CC[C@@H]3C2)OC(C)C1O[C@@H]1O[C@H](CO[C@@H]2O[C@H](CO)[C@@H](O)[C@H](O)[C@H]2O)[C@@H](O)[C@H](O)[C@H]1O (stereo partly specified)
active: Potency (CRL-7250) 1.55 µM | Potency (HEK293) 1.74 µM | Potency (C33A) 2.82 µM | Potency (Es-2) 3.16 µM | Potency (HeLa) 3.55 µM | Potency (Hek293T) 2.82 µM
inactive: outcome (NIH3T3 [1]) | outcome (NIH3T3 [4]) inactive [at 9.27 µM] | activity change, negative = cytotoxicity (CASKI) -27.8% [at 11.6 µM]
